# Measurements taken from PubChem BioAssay AID504832 (National Center for Advancing Translational Sciences (NCATS), 2011).
# The campaign covered roughly 310,000 compounds. About 18,000 (5.8%) were called active. About 22% were inconclusive and are not listed. The sample holds actives, similar compounds and a random draw of the others, so the mix is not that of the screen. The call rests on the fitted dose curve; in most records, active means well fitted inhibition curve with a large enough effect; inconclusive means small, poorly fitted or top-dose-only effect, or another doubt; inactive means no such curve, though single readings can be large or run the other way.
# Test: Primary qHTS for delayed death inhibitors of the malarial parasite plastid, 48 hour incubation
# Settings: P. falciparum luciferase growth in erythrocytes; series mostly up to 28.7 µM; activity change, negative = inhibition: at the top concentration
# Procedure, shortened: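 Here the parasites carry a stable luciferase gene and grow inside erythrocytes in Albumax-based RPMI medium with compound for one erythrocytic cycle. Activity is scored as loss of luminescent signal.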
# On the % scale 0 is the no-effect control and ±100 the full control effect; potency means the concentration at half of the fitted maximal effect.
Compound,"activity change, negative = inhibition",Potency
CSCCC(NC(=O)COc1ccccc1)C(=O)OCCOc1ccc(F)cc1 (configuration not stated),-6.23% (inactive),–
O=C(CN1CCN(c2nc(-c3ccccc3)cs2)CC1)NCc1ccc2c(c1)OCO2,-11.5% (inactive),–
CCCCn1nc(C(=O)Nc2cccc(C(=O)NC3CC3)c2)c2ccccc2c1=O,–,11.7 µM (active)
Cc1cc(C(=O)N/N=C/c2ccccn2)c2ccccc2n1,9.17% (inactive),–
COc1ccc(CCN2C(=O)C(C)=C(C)C2=O)cc1OC,11% (inactive),–
Cc1cccc(OCC(=O)Nc2ccc(C(=O)O)cc2NC(=O)COc2cccc(C)c2)c1,24% (inactive),–
COc1ccccc1C(CNC(=O)c1cccc(S(=O)(=O)Nc2ccc(F)cc2)c1)N(C)C (configuration not stated),–,13.1 µM (active)
O=S(=O)(c1cccc(-c2nnc(SC(F)F)n2-c2ccccc2)c1)N1CCCCC1,–,11.7 µM (active)
O=C(O)CSc1ccc(S(=O)(=O)N2CCCC2)cn1,5% (inactive),–
Cc1ccc(C(=O)OCC(=O)NC(=O)Cc2ccccc2)c(O)c1,0.538% (inactive),–
Cc1cc(O)c(C2(O)C(=O)Nc3ccccc32)cc1C (configuration not stated),-8.28% (inactive),–
COc1ccc(C(=O)NCc2nnc(SCC(=O)Nc3cccc(OC)c3)o2)cc1,15.9% (inactive),–
CCCn1nc(NS(=O)(=O)c2ccc(F)cc2)c2cc3ccccc3nc21,20.1% (inactive),–
CCOC(=O)c1cc2c(=O)n3ccccc3nc2n(CC(C)C)c1=NC(=O)c1c(-c2c(F)cccc2Cl)noc1C,–,2.33 µM (active)
COc1cc(OC)c(S(=O)(=O)Nc2ccccc2C(=O)O)cc1S(=O)(=O)Nc1ccccc1C(=O)O,-2.89% (inactive),–
Cc1cc(F)ccc1S(=O)(=O)Nc1ccc(C(=O)N(C)Cc2ccco2)cc1,-12.8% (inactive),–
CCc1cc2c(NC(Cc3ccccc3)C(=O)O)ncnc2s1 (configuration not stated),-1.44% (inactive),–
Cn1c(CC(=O)Nc2ccc(F)cc2)nnc1SCC(=O)NC1CCCCC1,11.3% (inactive),–
O=C(CC1C(=O)NCCN1CC(c1ccccc1)c1ccccc1)NCC1CCOCC1 (configuration not stated),31.7% (inactive),–
CCOC(=O)c1[nH]ncc1CN1CCCC(C(=O)c2ccc(OC)cc2C)C1 (configuration not stated),21.3% (inactive),–
CC(=O)Nc1ccc(S(=O)(=O)NNC(=O)CCc2ccccc2)cc1,-1.07% (inactive),–
COc1cc([C@H](Cc2ccccc2)NC(C)=O)oc(=O)c1,–,9.28 µM (active)
CCOC(=O)c1c(NC(=O)C2CCN(S(=O)(=O)c3ccc(Cl)cc3)CC2)sc2c1CCCC2,–,8.28 µM (active)
C=CCn1c(SCC(=O)Nc2ccc(NC(C)=O)cc2)nc2sc(C)c(C)c2c1=O,-19.7% (inactive),–
Nc1ccccc1SCc1cc([N+](=O)[O-])cc2c1OCOC2,58.4% (inactive),–
C/C(=N\NC(=O)c1cccc([N+](=O)[O-])c1)c1cccnc1,40.6% (inactive),–
CCN(CC)CCn1c2c(c(SCC(=O)Nc3nc4ccccc4s3)nc1=O)CCCC2,-4.88% (inactive),–
